We go through eight molecules from PubChem BioAssay (Tox21).

Results filed as inconclusive are left out. Active and inactive are the calls of the source. Unless noted, calls follow the shape of the full dose curve.

The nature of assay [1]: Nuclear factor erythroid 2-related factor 2/antioxidant responsive element (Nrf2/ARE) small molecule agonists: qHTS cell viability counter screen in human keratinocytes (AID 1919968; active = well fitted curve in the direction sought with a large enough effect in the repeat runs; an effect the other way counts as inactive or inconclusive; also: nearly all actives have a fitted effect of over 55% in size). The gist of the method:
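KeratinoSens cells (HaCaT keratinocytes stably carrying an ARE-luciferase reporter) were seeded at 1,500 cells/well and rested 5 h at 37 C/5% CO2. They were then exposed to compounds in DMSO for 23 h. Viability was read by CellTiter-Fluor fluorescence after 1 h.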
A general note: qHTS replaces the single test concentration by a dilution series.

Assay [2] is described as follows: Nuclear factor erythroid 2-related factor 2/antioxidant responsive element (Nrf2/ARE) small molecule agonists: luciferase reporter gene qHTS assay in human keratinocytes (AID 1919969). Also: nearly all actives have a fitted effect of over 35% in size. On the technique in general: A reporter such as luciferase makes a cellular process visible.
Assay [3] has as its target Gonadotropin-releasing hormone receptor (Homo sapiens) (UniProt P30968). The experiment in a line: Human gonadotropin-releasing hormone receptor (GnRHR) small molecule agonists, calcium flux assay in GnRHR-HEK293 cells (AID 1920063). Also: nearly all actives have a fitted effect of over 35% in size. An outline of the steps:
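HEK293 cells stably expressing human GnRHR were plated 18 h at 37 °C, loaded with calcium dye 1 h at 37 °C, then given compound in agonist mode; fluorescence (Ex/Em 480/540) read kinetically for 3 min at 1 s intervals.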

Assay [4] deals with KiSS-1 receptor (Homo sapiens) (UniProt Q969F8). The assay is described as follows: Human kisspeptin (KISS1R) small molecule agonists, calcium flux assay in KISS1R-HEK293 cells (AID 1920064; active = well fitted curve in the direction sought with a large enough effect in the repeat runs; an effect the other way counts as inactive or inconclusive). The gist of the method: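 HEK293 cells stably expressing human KISS1R were plated 18 h at 37 °C, loaded with calcium dye for 1 h at 37 °C, then given compound by pin tool. Fluorescence (Ex/Em 480/540) was read kinetically for 3 min.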

Assay [5] can be described thus: G protein-coupled receptor (GPCR) small molecule agonists, calcium flux assay: HEK293 wild type cell line counter screen (AID 1920065). The gist of the method: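 Cells were plated and cultured 18 h at 37 C/5% CO2, then loaded with calcium dye for 1 h at 37 C. Compounds in DMSO were pin-transferred in agonist mode, and fluorescence (Ex/Em 480/540) was read kinetically for 3 min at 1 s intervals.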

Assay [6] in a line: p53 small molecule agonists, cell-based qHTS assay with human liver microsomes (AID 1963577). The gist of the method: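 In this qHTS, p53 response-element beta-lactamase cells receive test compound together with a microsome/NADPH activating system (0.5 mg/mL final each) and are incubated 16 h at 37 C before LiveBLAzer fluorescence detection.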
Assay [7] is described as follows: p53 small molecule agonists, cell-based qHTS assay with rat liver microsomes (AID 1963578). The gist of the method: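 Agonist mode in p53RE-bla reporter cells, with compounds co-incubated 16 h at 37 C alongside 0.5 mg/mL rat liver microsomes and 0.5 mg/mL NADPH (final), followed by a 2 h LiveBLAzer detection step.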
Assay [8] in a line: p53 small molecule agonists, cell-based qHTS assay with human liver microsomes: qHTS cell viability counter screen (AID 1963579). Also: nearly all actives have a fitted effect of over 45% in size. An outline of the steps: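 Metabolically activated exposure: compounds, human liver microsomes and NADPH (0.5 mg/mL final apiece) were added to p53RE-bla cells seeded 5 h earlier, left 16 h at 37 C, and then assessed for viability by CellTiter-Glo luminescence.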

Assay [9] is described as follows: p53 small molecule agonists, cell-based qHTS assay with rat liver microsomes: qHTS cell viability counter screen (AID 1963580). Also: nearly all actives have a fitted effect of over 45% in size. The gist of the method:
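p53RE-bla HCT-116 cells were exposed 16 h at 37 C to compounds with rat liver microsomes (0.5 mg/mL) and NADPH (0.5 mg/mL). Viability was measured in the same wells as ATP content by CellTiter-Glo luminescence.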

Assay [10] is described as follows: p53 small molecule agonists, cell-based qHTS assay: qHTS cell viability counter screen (AID 1963581). Also: nearly all actives have a fitted effect of over 45% in size. An outline of the steps:
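p53RE-bla HCT-116 cells were exposed to compounds for 16 h at 37 C; after the beta-lactamase FRET read in the same wells, CellTiter-Glo was added and luminescence (intracellular ATP) read after 30 min at room temperature.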

The nature of assay [11]: p53 small molecule agonists, cell-based qHTS assay (AID 1963582; active = well fitted activation curve with a large enough effect in the signal ratio in the repeat runs, not every such curve was filed as active; the % refers to the signal ratio). An outline of the steps:
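p53RE-bla beta-lactamase reporter cells rested 5 h at 37 C/5% CO2, then received compounds in DMSO by pin transfer and were incubated 16 h at 37 C. LiveBLAzer B/G FRET substrate was loaded for 2 h at room temperature before fluorescence reading.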

Assay [12] has as its target 5-hydroxytryptamine receptor 2A (Homo sapiens) (UniProt P28223). The assay is described as follows: 5-hydroxytryptamine receptor 2A (HTR2A) small molecule antagonists, cell-based qHTS assay (AID 1963586). Also: nearly all actives have a fitted effect of over 45% in size. The gist of the method:
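Antagonist-mode intracellular calcium assay: DOI (4 nM) added after 5 min compound pre-incubation at room temperature to dye-loaded HTR2A-CHO cells. Fluorescence followed for 3 min, sampled every second.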

For assay [13] the target is unchanged. The experiment in a line: 5-hydroxytryptamine receptor 2A (HTR2A) small molecule agonists, cell-based qHTS assay (AID 1963587). Also: nearly all actives have a fitted effect of over 30% in size. An outline of the steps:
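CHO cells stably expressing human HTR2A, plated 18 h, loaded with calcium dye 1 h at 37 C. Agonist mode: compounds added and intracellular calcium fluorescence recorded kinetically for 2 min at 1 sec intervals.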

For assay [14], the target named is Muscarinic acetylcholine receptor M1 (Homo sapiens) (UniProt P11229). The experiment in a line: Cholinergic receptor muscarinic 1 (CHRM1) small molecule antagonists, cell-based qHTS assay (AID 1963588). Also: nearly all actives have a fitted effect of over 40% in size. An outline of the steps: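 CHRM1-CHO calcium-flux assay, antagonist mode. Cells were seeded 18 h, dye-loaded 1 h at 37 C and given compound for 5 min at RT, then acetylcholine was added at 50nM. FDSS fluorescence was read 3 min; 15 concentrations, three runs.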

Assay [15] has the same target. The assay is described as follows: Cholinergic receptor muscarinic 1 (CHRM1) small molecule agonists, cell-based qHTS assay (AID 1963589). Also: nearly all actives have a fitted effect of over 35% in size. Also: potency is read from the fitted curve at half-maximal effect. The gist of the method:
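CHO cells stably expressing human CHRM1, seeded 18 h at 37 C/5% CO2, dye-loaded 1 h at 37 C, then given compound in agonist mode; intracellular calcium fluorescence read kinetically at 1 s intervals. Fifteen concentrations, three independent runs.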

Assay [16] can be described thus: cAMP Responsive Elements (CRE) small molecule agonists, cell-based qHTS assay (AID 1963590). An outline of the steps: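 CRE-bla HEK 293T cells in DMEM with 10% dialyzed FBS, NEAA, pyruvate and 25 mM HEPES were plated 18 h at 37 C/5% CO2, then exposed to compounds in DMSO for 3 h before LiveBLAzer B/G FRET substrate addition.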
The nature of assay [17]: cAMP Responsive Elements (CRE) small molecule antagonists, cell-based qHTS assay (AID 1963591; active = well fitted inhibition curve with a large enough effect in the signal ratio in the repeat runs, not every such curve was filed as active; the % refers to the signal ratio). An outline of the steps: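 CRE-bla HEK293T cells were plated 18 h at 37 °C/5% CO2, pinned with compound in DMSO, then stimulated with NKH477 at 0.25 uM final for 3 h. LiveBLAzer B/G FRET substrate was added and plates incubated 2 h at room temperature.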
For assay [18], the target named is Beta-2 adrenergic receptor (Homo sapiens) (UniProt P07550). The experiment in a line: Adrenergic beta2 receptor (ADRB2) small molecule antagonists, cell-based qHTS assay (AID 1963592). Also: series mostly up to about 92 µM; nearly all actives have a fitted effect of over 50% in size. The gist of the method: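 Cells (CHO, stable ADRB2 overexpression) incubated 18-20hr at 37C; compounds added from DMSO; agonist mix (1nM isoproterenol, 100uM IBMX, 25uM Ro-20-1724) added; 0.5hr RT; d2-cAMP and anti-cAMP-cryptate added; 1hr RT; 665/615 nm read.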

Assay [19] shares this target. The assay is described as follows: Adrenergic beta2 receptor (ADRB2) small molecule agonists, cell-based qHTS assay (AID 1963593).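 Also: CHO cells stably overexpressing human ADRB2.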 An outline of the steps: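 CHO cells stably over-expressing ADRB2 were plated overnight at 37C, then dosed with compounds plus a stimulation mix containing 100uM IBMX and 25uM Ro-20-1724 for 0.5hr at room temperature. cAMP was measured by HTRF competition, 1hr.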

Assay [20] concerns the target D(2) dopamine receptor (Homo sapiens) (UniProt P14416). The experiment in a line: Dopamine D2 receptor (DRD2) small molecule agonists, cell-based qHTS assay (AID 1963594). Also: nearly all actives have a fitted effect of over 35% in size. The gist of the method:
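HEK293 cells stably expressing human DRD2, pre-treated with PDE inhibitor Ro20-1724 (0.1 mM final) and compound 10 min at room temperature, then stimulated with NKH477 (200nM […]) for 30 min. cAMP read by HTRF (665/620 nm).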

5-hydroxytryptamine receptor 2A (Homo sapiens), sequence (P28223 whole entry, looked up): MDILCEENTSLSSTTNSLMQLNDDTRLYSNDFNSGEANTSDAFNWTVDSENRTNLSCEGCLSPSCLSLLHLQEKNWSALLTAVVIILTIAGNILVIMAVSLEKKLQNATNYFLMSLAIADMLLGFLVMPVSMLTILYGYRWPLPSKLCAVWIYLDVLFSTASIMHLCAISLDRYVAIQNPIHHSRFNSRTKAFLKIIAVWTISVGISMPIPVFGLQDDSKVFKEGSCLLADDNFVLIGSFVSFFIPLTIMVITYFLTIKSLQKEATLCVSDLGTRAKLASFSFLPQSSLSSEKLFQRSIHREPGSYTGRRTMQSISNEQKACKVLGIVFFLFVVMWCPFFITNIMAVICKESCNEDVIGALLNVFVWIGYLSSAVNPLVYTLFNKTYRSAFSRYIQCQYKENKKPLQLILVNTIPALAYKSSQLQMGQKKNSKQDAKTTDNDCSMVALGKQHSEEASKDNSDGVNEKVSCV
KiSS-1 receptor (Homo sapiens), sequence (Q969F8 whole entry, looked up): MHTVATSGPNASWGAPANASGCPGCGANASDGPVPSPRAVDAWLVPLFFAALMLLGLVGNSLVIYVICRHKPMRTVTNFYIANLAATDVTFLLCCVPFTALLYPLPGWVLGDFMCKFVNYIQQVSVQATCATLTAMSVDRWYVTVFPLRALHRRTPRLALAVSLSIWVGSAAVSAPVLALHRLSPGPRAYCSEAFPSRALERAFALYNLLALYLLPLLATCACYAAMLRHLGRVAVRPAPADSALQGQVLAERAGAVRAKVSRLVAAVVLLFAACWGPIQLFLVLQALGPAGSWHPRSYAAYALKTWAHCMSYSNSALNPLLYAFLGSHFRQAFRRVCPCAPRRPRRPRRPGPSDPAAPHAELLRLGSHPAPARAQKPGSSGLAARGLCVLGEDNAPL
Beta-2 adrenergic receptor (Homo sapiens), sequence (P07550 whole entry, looked up): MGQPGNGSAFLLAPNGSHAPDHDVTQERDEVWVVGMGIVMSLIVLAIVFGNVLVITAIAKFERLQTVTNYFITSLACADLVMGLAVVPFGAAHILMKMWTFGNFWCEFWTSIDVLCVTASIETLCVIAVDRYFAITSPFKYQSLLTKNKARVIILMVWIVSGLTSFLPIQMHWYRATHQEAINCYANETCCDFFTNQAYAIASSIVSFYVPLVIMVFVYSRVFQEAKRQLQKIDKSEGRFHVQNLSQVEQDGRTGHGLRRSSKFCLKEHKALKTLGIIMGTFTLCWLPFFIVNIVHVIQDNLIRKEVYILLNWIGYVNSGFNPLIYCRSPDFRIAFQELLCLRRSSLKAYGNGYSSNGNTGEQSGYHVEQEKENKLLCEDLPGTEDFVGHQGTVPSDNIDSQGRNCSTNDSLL
Muscarinic acetylcholine receptor M1 (Homo sapiens), sequence (P11229 whole entry, looked up): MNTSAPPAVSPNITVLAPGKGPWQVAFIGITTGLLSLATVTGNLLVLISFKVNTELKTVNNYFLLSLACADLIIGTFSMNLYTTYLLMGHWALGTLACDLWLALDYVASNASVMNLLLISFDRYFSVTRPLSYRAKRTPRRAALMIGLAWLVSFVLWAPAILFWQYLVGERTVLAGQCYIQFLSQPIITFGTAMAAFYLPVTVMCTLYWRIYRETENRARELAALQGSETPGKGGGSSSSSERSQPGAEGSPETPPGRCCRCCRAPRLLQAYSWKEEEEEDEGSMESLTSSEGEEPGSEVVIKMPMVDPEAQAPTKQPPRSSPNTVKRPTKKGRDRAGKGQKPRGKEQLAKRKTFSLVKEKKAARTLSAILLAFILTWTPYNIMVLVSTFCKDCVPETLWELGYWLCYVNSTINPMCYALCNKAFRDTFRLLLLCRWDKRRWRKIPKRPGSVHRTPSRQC
D(2) dopamine receptor (Homo sapiens), sequence (P14416 whole entry, looked up): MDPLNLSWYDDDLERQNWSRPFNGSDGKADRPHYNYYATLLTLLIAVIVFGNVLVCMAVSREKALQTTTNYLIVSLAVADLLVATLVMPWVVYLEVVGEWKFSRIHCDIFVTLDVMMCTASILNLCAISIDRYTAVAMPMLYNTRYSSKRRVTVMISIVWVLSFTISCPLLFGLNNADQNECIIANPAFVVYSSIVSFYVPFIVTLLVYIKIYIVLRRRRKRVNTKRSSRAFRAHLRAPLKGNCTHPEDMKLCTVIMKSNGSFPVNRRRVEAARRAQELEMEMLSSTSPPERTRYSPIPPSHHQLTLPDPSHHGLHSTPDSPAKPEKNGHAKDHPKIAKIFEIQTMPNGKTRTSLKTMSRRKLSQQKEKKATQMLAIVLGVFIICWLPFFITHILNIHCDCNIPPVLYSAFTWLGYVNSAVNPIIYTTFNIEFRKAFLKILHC
Gonadotropin-releasing hormone receptor (Homo sapiens), sequence (P30968 whole entry, looked up): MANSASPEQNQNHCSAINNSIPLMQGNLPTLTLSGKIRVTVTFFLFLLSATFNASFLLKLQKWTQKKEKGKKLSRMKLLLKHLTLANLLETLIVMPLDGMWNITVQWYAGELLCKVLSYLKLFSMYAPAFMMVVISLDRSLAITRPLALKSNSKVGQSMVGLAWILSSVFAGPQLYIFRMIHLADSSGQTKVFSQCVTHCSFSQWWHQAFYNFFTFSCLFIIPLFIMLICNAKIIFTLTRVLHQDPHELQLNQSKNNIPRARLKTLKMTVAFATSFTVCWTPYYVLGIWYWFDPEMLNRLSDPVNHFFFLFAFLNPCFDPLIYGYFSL

With `Cc1ncsc1CCO`, the Potency entry in assay [1], in assay [2], in assay [3], in assay [4], in assay [5] and in assay [6] was “inactive” in each case. Besides, the Potency entry in assay [7], in assay [8], in [9], in [10], in assay [11] and in assay [12] was “inactive” each time. Besides, the Potency result in [13], in assay [14], in assay [15], in assay [16], in assay [17] and in [18] was “inactive” throughout. Further, the Potency entry in assay [19] and in assay [20] was “inactive” each time.

As for `O=[Si]=O`, the Potency result in assay [1], in [2], in [3], in assay [4], in assay [5] and in assay [6] was “inactive” throughout. Also, the Potency result in [7], in [8], in assay [9], in assay [10], in assay [11] and in [12] was “inactive” throughout. The Potency entry in [13], in assay [14], in [15], in [16], in assay [17] and in assay [18] was “inactive” each time. The Potency entry in [19] and in assay [20] was “inactive” throughout.

`Nc1cccc2c1CN(C1CCC(=O)NC1=O)C2=O` (stereo not given): the Potency entry in [1], in [2], in assay [3], in [4], in [5] and in assay [6] was “inactive” in each case. In addition, the Potency result in assay [7], in [8], in assay [9], in assay [10], in assay [11] and in assay [12] was “inactive” throughout. Also, the Potency result in [13], in assay [14], in [15], in assay [16], in [17] and in [18] was “inactive” throughout. Also, the Potency result in assay [19] and in [20] was “inactive” throughout.

Consider `NC(=O)C1CO1` (stereo not given), for which the Potency result in assay [1], in [2], in assay [3], in assay [4], in assay [5] and in [6] was “inactive” throughout. Also, the Potency entry in assay [7], in assay [8], in [9], in assay [10], in assay [11] and in assay [12] was “inactive” in each case. The Potency entry in assay [13], in assay [14], in assay [15], in [16], in assay [17] and in [18] was “inactive” each time. The Potency result in [19] and in assay [20] was “inactive” throughout.

For `C=CCCCCCCCCCCCC`, the Potency result in assay [1], in assay [2], in assay [3], in assay [4], in [5] and in assay [6] was “inactive” each time. In addition, the Potency entry in assay [7], in assay [8], in [9], in [10], in assay [11] and in assay [12] was “inactive” in each case. The Potency entry in assay [13], in assay [14], in [16], in [17], in assay [18] and in assay [19] was “inactive” in each case. The Potency result in assay [20] was “inactive”. Further, the Potency in assay [15] was 245 nM (active).

Take `Nc1ccc(NCCO)c([N+](=O)[O-])c1`: the Potency entry in assay [1], in [2], in assay [3], in assay [4], in assay [5] and in assay [6] was “inactive” in each case. For the same molecule, the Potency entry in assay [7], in [8], in assay [9], in assay [10], in assay [11] and in assay [12] was “inactive” in each case. The Potency result in assay [13], in assay [14], in assay [15], in assay [16] and in assay [17] was “inactive” in each case.

Turning to `CC(C)(CCC(=O)O)C(=O)O`, the Potency result in [1], in assay [2], in assay [3], in assay [4], in assay [5] and in assay [6] was “inactive” throughout. Moreover, the Potency entry in assay [7], in [8], in assay [9], in [10], in assay [11] and in assay [12] was “inactive” in each case. In addition, the Potency entry in [13], in [14], in assay [15], in [16], in assay [17] and in [18] was “inactive” each time.

Consider `CCC(C)c1ccccc1` (stereo not given), for which the Potency entry in [1], in [2], in assay [3], in assay [4], in assay [5] and in [6] was “inactive” in each case. Moreover, the Potency result in [7], in assay [8], in [9], in [10], in assay [11] and in assay [12] was “inactive” throughout. Further, the Potency entry in assay [13], in [14], in [15], in assay [16], in assay [17] and in [18] was “inactive” in each case. In addition, the Potency result in assay [19] and in assay [20] was “inactive” in each case.
